Only some compounds are listed: those with a hit (about 2.8% of all), similar ones and a draw of the others.
TSG101-PTAP inh: blocks PTAP binding to human TSG101, validation. Q99816. Fluorescence polarization, FITC-PTAP peptide/Tsg101, 20 min. Potency, µM (titrated, usually from 115 µM), hits mostly inhibitors. 44,000 tested, under 10 active. AID 1347069; also: potency is read from the fitted curve at half-maximal effect; 0% is about no effect
Target sequence (Q99816 whole entry, looked up): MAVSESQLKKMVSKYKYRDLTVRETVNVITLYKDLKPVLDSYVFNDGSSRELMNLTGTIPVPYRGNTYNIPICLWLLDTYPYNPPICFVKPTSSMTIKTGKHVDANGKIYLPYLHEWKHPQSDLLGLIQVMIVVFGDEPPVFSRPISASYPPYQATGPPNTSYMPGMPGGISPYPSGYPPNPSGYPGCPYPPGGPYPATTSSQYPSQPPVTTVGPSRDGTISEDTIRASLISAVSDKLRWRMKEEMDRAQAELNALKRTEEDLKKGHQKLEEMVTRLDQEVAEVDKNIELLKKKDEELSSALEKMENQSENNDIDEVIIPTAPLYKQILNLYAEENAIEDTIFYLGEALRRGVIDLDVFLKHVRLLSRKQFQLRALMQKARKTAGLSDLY
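FITC-labeled PTAP peptide (50 nM final) binding to Tsg101 binding domain (10 uM final) read by fluorescence polarization after 20 min at r.t. in HEPES pH 7.5 buffer. Actives by CRC class, <25 µM.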
PMP22 txn: modulates PMP22 transcription in S16 Schwann cells. S16 Pmp22-F2sN Schwann cells, FLuc/NLuc coincidence luminescence, 24 h. AID 1508649. Potency, µM (top dose mostly 57.5 µM), for the others: top-dose activity change, negative = inhibition, most hits filed as inhibitors. 2% of 43,000 active; active = clear falling dose curves in both reporters; inconclusive = both reporters move, but less clearly or upward; inactive = either reporter flat; the % is the NLuc reporter signal; also: potency is read from the fitted curve at half-maximal effect; % is scaled to controls: 0 for no effect and ±100 for the full control effect
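Transcriptional readout in edited S16(c9) cells: two luciferases reported from the Pmp22 locus, measured in turn after 24 h compound incubation.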
S16 F2sN tox: toxic to S16 Pmp22-F2sN Schwann cells; S16 Pmp22-F2sN Schwann cells (luciferase reporters placed in the Pmp22 gene) viability, CellTiter-Glo, 24 h; Potency, µM (titrated, usually from 57.5 µM), without a hit: at the highest dose activity change, negative = cytotoxicity, most hits filed as cytotoxic; 0.48% of 43,000 active; also: potency is read from the fitted curve at half-maximal effect; % is scaled to controls: 0 for no effect and ±100 for the full control effect; nearly all actives have a fitted effect of over 65% in size
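Luminescence from CellTiter-Glo, read by CCD camera after a 15 min room-temperature incubation, served as the viability signal. Reporter Schwann cells (S16 Pmp22-F2sN) had been treated with pin-transferred compounds for 24 h at 37C.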
GALK inh: inhibitors of human galactokinase (GALK); recombinant GALK, Kinase-Glo ATP luminescence, 1 h; Potency, µM (highest dose often 57.5 µM), inactives show at the top dose activity, negative = inhibition, actives largely listed as inhibitors; 44,000 tested, under 10 active; AID 1347072;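 also: plate controls were full GALK reaction for no effect and reaction lacking GALK for full effect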
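Compounds were pinned into ATP buffer, then GALK-galactose mix was added (final 5 nM enzyme, 35 uM ATP, 100 uM galactose, pH 8.0). After 1 h at room temperature, Kinase-Glo Plus was added and luminescence read.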
pS6 MEF inh: mTORC1 pathway inhibition measured by phospho-rpS6 | AID 493208 | 0.78% of 44,000 active | Tsc2-/- p53-/- MEF, phospho-rpS6 immunofluorescence/PI, 24 h | Potency, µM (top dose mostly 38.3 µM), without a hit: top-dose activity change, negative = inhibition, actives largely listed as inhibitors;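 also: potency is read from the fitted curve at half-maximal effect; plate controls were DMSO for no effect and rapamycin for full effect; nearly all actives have a fitted effect of over 50% in size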
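Immunofluorescence of rpS6 phosphorylation in Tsc2-/-, p53-/- MEFs after 24 h compound exposure, normalized to propidium iodide signal. Activity is expressed as % positive cells, thresholded with 7.5 nM rapamycin.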
NLuc sat counter: NanoLuc enzyme inhibition artifact for PMP22 screen; shares compounds with PMP22 txn; Secreted NLuc enzyme (filtered S16 cell medium), Nano-Glo luminescence; Potency, µM (doses to about 57.5 µM), inactives show at the top dose activity change, negative = inhibition, usual class: inhibitors; 4% of 690 active; also: potency is read from the fitted curve at half-maximal effect; % is scaled to controls: 0 for no effect and ±100 for the full control effect
NLuc Km counter: NanoLuc inhibition at Km substrate, PMP22 artifact check | secreted NLuc enzyme, coelenterazine luminescence, Km conditions | shares compounds with PMP22 txn | Potency, µM (series often up to 57.5 µM), inactives show at the highest dose activity change, negative = inhibition, most hits filed as inhibitors | 5% of 690 active; also: potency is read from the fitted curve at half-maximal effect; % is scaled to controls: 0 for no effect and ±100 for the full control effect
FLuc counter: inhibits firefly luciferase, PMP22 counter-screen. shares compounds with PMP22 txn. purified P. pyralis FLuc, luminescence, 10 min. Potency, µM (titrated, usually from 57.5 µM), for the others: top-dose activity, negative = inhibition, most hits filed as inhibitors. 690 tested, under 10 active; also: % of control where 0% means no effect
S16 viab conf: S16 Schwann cell cytotoxicity, confirmatory; shares compounds with PMP22 txn; S16 Schwann cells viability, CellTiter-Glo ATP luminescence, 24 h; Potency, µM (series often up to 57.5 µM), for inactives: at the top dose activity change, negative = viability loss, usual class: cytotoxic; 7% of 690 active; also: potency is read from the fitted curve at half-maximal effect; % is scaled to controls: 0 for no effect and ±100 for the full control effect
PMP22 txn conf: PMP22 transcription modulation, confirmatory; 22% of 690 active; Potency, µM (titrated, usually from 57.5 µM), inactives show top-dose activity change, negative = inhibition, hits mostly inhibitors; S16 Schwann cells Pmp22-F2sN, dual luciferase, 24 h; AID 1508646; shares compounds with PMP22 txn; active = clear falling dose curves in both reporters; inconclusive = both reporters move, but less clearly or upward; inactive = either reporter flat; the % is the FLuc reporter signal; also: potency is read from the fitted curve at half-maximal effect
PMP22 HiBiT cnf: confirmation of modulators of rat PMP22 protein expression; shares compounds with PMP22 txn; S16 Schwann cells Pmp22-HiBiT, luminescence, 48 h; Potency, µM (titrated, usually from 27.9 µM), inactives show top-dose activity change, negative = inhibition, usual class: inhibitors; 95 tested, under 10 active
Target sequence (P25094 whole entry, looked up): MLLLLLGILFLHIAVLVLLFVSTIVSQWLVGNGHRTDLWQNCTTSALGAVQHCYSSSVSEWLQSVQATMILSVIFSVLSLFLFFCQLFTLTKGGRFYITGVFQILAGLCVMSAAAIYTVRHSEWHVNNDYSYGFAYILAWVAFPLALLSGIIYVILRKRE
An asterisk follows results filed as active; i = inactive; ? = inconclusive; . = not tested or not shown. Unless noted, calls follow the shape of the dose curve; as a rule, active = well fitted curve in the direction sought with a large enough effect; inconclusive = small, poorly fitted or top-dose-only effect, or another doubt; inactive = no such curve, though single readings can be large; an effect the other way counts as inactive or inconclusive.

SMILES	TSG101-PTAP inh	PMP22 txn	S16 F2sN tox	GALK inh	pS6 MEF inh	NLuc sat counter	NLuc Km counter	FLuc counter	S16 viab conf	PMP22 txn conf	others
COc1ccc(C2Oc3nc(SC)nnc3-c3ccccc3N2C(C)=O)cc1 (configuration not stated)	i	?	1%	-2%	9%	.	.	.	.	.
CCC(=O)Nc1nnc(SCc2cc(=O)c3cc(C)ccc3[nH]2)s1	i	?	-25%	1%	8%	.	.	.	.	.
O=C(CSc1nc2ccsc2c(=O)n1-c1ccc(Br)cc1)NCc1ccc(Cl)cc1	i	12µM*	2%	-1%	?	-5%	-2%	5%	3%	?
Cc1ccc(NS(=O)(=O)c2cc(Br)cc3c2N(C(=O)C2CC2)CC3)cc1C	i	8.9µM*	?	0%	-13%	?	-7%	-1%	?	?
Cc1cc(N2CCN(c3cccc(C(F)(F)F)c3)CC2)n2nc(-c3ccccc3C)nc2n1	i	16µM*	2%	-8%	-5%	?	-19%	-10%	-6%	?
COc1ccc(OC)c(CNC(=O)c2c(C)oc3ncn(CC(C)C)c(=O)c23)c1	i	10µM*	?	?	1%	?	?	3%	-16%	?
CC(=O)c1ccc(N2CCN(C(=O)C3CCN(S(=O)(=O)c4c(C)noc4/C=C/c4ccc(C)cc4)CC3)CC2)cc1	i	?	-8%	5%	0%	-4%	12%	-7%	-9%	-13%
COCCCNC(=O)c1ccc(Cn2c(=O)c3ccccc3n(Cc3c(C)cc(C)cc3C)c2=O)cc1	i	2%	0%	1%	7%	.	.	.	.	.
CCN(CC)S(=O)(=O)c1ccc2c(c1)N(CC(=O)NCCCN1CCN(c3cc(Cl)ccc3C)CC1)C(=O)CO2	i	20µM*	?	0%	?	-3%	-1%	-1%	?	?
CCOc1ccc(C(=O)c2cnc3ccc(Cl)cc3c2S(=O)(=O)c2ccc(C)cc2)cc1	i	14µM*	-23%	-6%	-3%	-17%	5%	0%	15%	19µM*	PMP22 HiBiT cnf=31%
COc1cc(OC)c(OC)cc1/C=C/c1nc2cc3ccccc3cc2c(=O)n1-c1ccc(F)cc1F	i	9.5µM*	?	-2%	11%	3.1µM*	2.2µM*	?	-8%	13%
CCc1nnc(NC(=O)c2nc(S(=O)(=O)Cc3ccc(C)cc3)ncc2Cl)s1	i	?	?	-1%	?	.	.	.	.	.
O=S(=O)(c1ccc(Cl)cc1)c1nnn2c1nc(N1CCCCC1)c1sccc12	i	?	2%	-1%	0%	?	1%	5%	6%	?
N=c1n(CCN2CCCCC2)c2ccccc2n1CC(O)COc1ccc(Cl)cc1Cl (configuration not stated)	i	12µM*	?	1%	3.7µM*	-17%	0%	-21%	31µM*	?
CCN(CC)c1ccc(NC(=O)CSc2nc(-c3cccs3)cc(C(F)(F)F)n2)cc1	i	?	0%	1%	-14%	.	.	.	.	.
O=c1c2c3c(sc2n(Cc2ccccc2F)c(=O)n1-c1ccc(Cl)cc1)CCCC3	i	10µM*	-1%	-2%	-25%	-7%	-2%	2%	1%	?
CCCC(=O)Nc1nnc(SCc2cc(=O)c3ccc(C)cc3[nH]2)s1	i	6.8µM*	-22%	1%	?	?	?	-12%	-23%	?
CC1=C(c2ccc(Cl)cc2)S(=O)(=O)NC1=NCc1ccc(C)cc1	i	2%	18%	0%	3%	.	.	.	.	.
COc1cccc(CNC(=O)Nc2ccc3c(c2)N(C)C(=O)c2ccccc2S3)c1	i	18µM*	?	0%	-10%	?	?	-16%	-2%	?
CCn1c(C(=O)NCc2ccc(OC)cc2)cc2sc(Cl)cc21	i	4%	19%	-3%	-6%	.	.	.	.	.
CCCN(CCC)CCCNC(=O)c1cc2c(=O)oc3ccc(C)cc3c2s1	i	?	?	1%	-14%	-7%	-1%	-7%	?	?
CCN(c1ccccc1)S(=O)(=O)c1ccc2[nH]cc(C(=O)NC3CCCCC3)c(=O)c2c1	i	?	-23%	-1%	-1%	.	.	.	.	.
CCc1ccc(NC(=O)CN2C(=O)c3ccccc3Sc3ccc(C(=O)N4CCCC4)cc32)cc1	i	-8%	0%	-1%	0%	.	.	.	.	.
COc1cc(NC(=O)Nc2cccc(-c3noc(C)n3)c2)cc(OC)c1OC	i	-8%	-11%	0%	0%	.	.	.	.	.
CC(C)c1nnc(NC(=O)c2nc(SCc3ccc(F)cc3)ncc2Cl)s1	i	-4%	8%	8%	-3%	.	.	.	.	.
O=C(c1ccco1)N(Cc1cccnc1)c1nc2ccc(F)cc2s1	i	-55%	-5%	0%	-1%	.	.	.	.	.
Cc1c(C(=O)Nc2cccc(C(F)(F)F)c2)sc2nc3n(c(=O)c12)CCCC3	i	-8%	2%	-5%	-1%	.	.	.	.	.
O=C(Cn1c(-c2cccs2)cc2cc(F)ccc21)NCCCN1CCN(c2ccc(F)cc2)CC1	i	?	0%	-7%	-6%	.	.	.	.	.	PMP22 HiBiT cnf=3%
O=C(Cc1ccccc1)Nc1sc2c(c1C(=O)Nc1ccccc1)CCCCC2	i	?	-12%	-4%	?	.	.	.	.	.

Bioassay records from PubChem.
